Values joined by “and” are separate entries in the source; they are usually repeats but may differ in a detail not shown here. Identical values can stand only once. This is part of a sample that, as a whole, favours compounds with a hit. Of some 83,000 tested, about 20% had one in any assay.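 Method: cells in 96-well plates; compound added at one concentration; 48 h incubation; percent growth measured; values under 10 scored active.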 Active and inactive are the calls of the source.
How the values were obtained:
Test in all cases: NCI-60 one-dose screen, 48 h (100 = growth as untreated, 0 = no growth, -100 = all killed)
[1] = tested on: HCT-15 colon; details: 10 µM unless noted
[2] = tested on: HT29 colon; details: 10 µM unless noted
[3] = tested on: SNB-75 CNS; details: 10 µM unless noted
[4] = tested on: SNB-19 CNS; details: 10 µM unless noted
[5] = tested on: U251 CNS; details: 10 µM unless noted
[6] = tested on: PC-3 prostate; details: 10 µM unless noted
[7] = tested on: SK-MEL-5 melanoma; details: 10 µM unless noted
[8] = tested on: UACC-62 melanoma
[9] = tested on: LOX IMVI melanoma; details: 10 µM unless noted
[10] = tested on: SK-MEL-28 melanoma; details: 10 µM unless noted

Measured: growth

NNC(=O)CSc1nc2scc(-c3ccccc3)c2c(=O)n1-c1ccccc1
inactive: [1] 101% | [2] 121% | [3] 88.3% | [4] 107% | [5] 103% | [6] 80.5% | [7] 88.4% | [8]; 10 µM unless noted 90.2% | [9] 78.7%

CC(=O)N1N=C(C2C(=O)N(C)C(=O)N(C)C2=O)CC1c1ccccc1C(=O)O (stereo unspecified)
inactive: [1] 110% | [2] 98.9% | [3] 95% | [4] 106% | [5] 104% | [6] 95.4% | [7] 107% | [8]; 10 µM unless noted 100% | [9] 99.1%

COc1cc(NC(=O)CSc2nc3ccc(Cl)cc3c(=O)n2Cc2ccccc2)cc(OC)c1OC
inactive: [1] 88.3% | [2] 56.5% | [3] 53.4% | [4] 88.3% | [5] 55.5% | [6] 71.1% | [7] 45.5% | [8]; 10 µM unless noted 43.2% | [9] 74.5% | [10] 78.2%

CC(C)C/C=C/C=C/C(=O)N[C@@H](CC(N)=O)C(=O)N[C@@H]1C(=O)N[C@H](c2ccc(O)cc2)C(=O)N[C@H](CCCN)C(=O)N[C@H]([C@@H](C)O)C(=O)N[C@H](c2ccc(O)cc2)C(=O)N[C@H](c2ccc(O)cc2)C(=O)N[C@H]([C@H](C)O)C(=O)N[C@H](Cc2ccccc2)C(=O)N[C@H](CCCN)C(=O)N[C@H](c2ccc(O[C@H]3O[C@@H](CO)[C@@H](O)[C@@H](O)[C@H]3O[C@@H]3O[C@H](CO)[C@H](O)[C@H](O)[C@@H]3O)cc2)C(=O)N[C@H]([C@H](C)O)C(=O)N[C@H](c2ccc(O)cc2)C(=O)NCC(=O)N[C@H](CC(C)C)C(=O)N[C@H](C)C(=O)N[C@H](c2ccc(O)c(Cl)c2)C(=O)O[C@@H]1C(N)=O
inactive: [1] 70% | [2] 24.2% | [3] 81.9% | [4] 21% | [6] 83.3% | [7] 26.2% | [9] 36.8%
active: [5] -19% | [8]; 10 µM unless noted -4.24%

CCN(CC)c1ccc2c(cc1=O)[C@@H](NC(C)=O)CCc1cc(OC)c(OC)c(OC)c1-2
inactive: [1] 30% | [3] 22.1% | [4] 40.8% | [5] 11.8% | [6] 31.7% | [8]; 10 µM unless noted 19.4% | [9] 25.1%
active: [2] -26.4% | [7] 7.17%

COc1ccc2nc3cc(Cl)ccc3c(NC(=O)CSc3ccc(Cl)cc3)c2c1
active: [1] -53.6% | [2] -78.3% | [3] -99.2% | [4] -86.4% | [5] -90.6% | [6] -81.8% | [7] -98% | [8]; 10 µM unless noted -80% | [9] -80.3%

Clc1ccc(Cl)c(N=Cc2ccc3c(c2)OCO3)c1
inactive: [1] 106% | [2] 110% | [3] 103% | [4] 107% | [5] 104% | [6] 107% | [7] 106% | [8]; 10 µM unless noted 103% | [9] 95.2%

CCN(CC)CCNC(=O)C(F)(F)C(F)(F)C(F)(F)F
inactive: [1] 100% | [2] 115% | [3] 97.2% | [4] 116% | [5] 104% | [6] 96% | [7] 105% | [8]; 10 µM unless noted 107% | [9] 104%

O=[N+]([O-])c1ccc(N/N=C/c2ccccc2O)nc1
inactive: [1] 29.9% | [2] 47% | [3] 52.9% | [4] 56.2% | [5] 28.5% | [6] 45.8% | [7] 20% | [8]; 10 µM unless noted 42.7% | [9] 26.4% | [10] 62%

O=C1C=CN2C(=O)CC=CC2[C@@H]1O (stereo partly specified)
inactive: [1] 138% | [2] 110% | [3] 94.1% | [4] 130% | [5] 120% | [6] 94.9% | [7] 109% | [8]; 10 µM unless noted 115% | [9] 100%

O=C(C(=O)N1CCCC1)c1cn(CCCn2cc(C(=O)C(=O)N3CCCC3)c3cc(Br)ccc32)c2ccc(Br)cc12
inactive: [1] 84.6% | [2] 79.3% | [3] 46.3% | [4] 85.5% | [5] 36.6% | [6] 66.5% | [7] 90.8% | [8]; 10 µM unless noted 85.1% | [9] 57.9% | [10] 79.8%

NS(=O)(=O)c1ccc(CCn2c(SCC(=O)N/N=C/c3ccccc3O)nc3ccccc3c2=O)cc1
active: [2] 10%
inactive: [1] 59.9% | [3] 23.8% | [4] 49.1% | [5] 26.8% | [6] 36.1% | [7] 30.5% | [8]; 10 µM unless noted 48.8% | [9] 43.9% | [10] 76.5%

CCOC(=O)Nc1ccc2nc(Sc3ccc(Cl)cc3)sc2c1
active: [3] -12% | [7] 6.76%
inactive: [1] 25.5% | [2] 19.4% | [4] 48.3% | [5] 36.1% | [6] 34.3% | [8]; 10 µM unless noted 33.8% | [9] 47.9%

Cc1cc([N+](=O)[O-])c(C)cc1N
inactive: [1] 105% | [2] 92.1% | [3] 86.7% | [4] 108% | [5] 103% | [6] 88.6% | [7] 98.4% | [8]; 10 µM unless noted 95.5% | [9] 100%

CCN(C(=O)CCl)C(C)(C)C(SSSC(c1ccc(Cl)cc1)C(C)(C)N(CC)C(=O)CCl)c1ccc(Cl)cc1 (stereo unspecified)
inactive: [1] 56.3% | [2] 18% | [3] 84.3% | [4] 117% | [5] 63.5% | [6] 63.3% | [7] 73.5% | [9] 66.6%
active: [8]; 10 µM unless noted -2.54%

C[C@H](NC(=O)c1snnc1C1CC1)c1c(F)cccc1Cl
inactive: [1] 93.9% | [2] 119% | [3] 95.1% | [4] 142% | [5] 90% | [6] 98.9% | [7] 98.2%

COc1cc2c(c(OC)c1O)C(=O)C(OC)C(c1ccc(O)c(O)c1)O2 (stereo unspecified)
active: [1] 3.6% | [3] -8.14% | [6] -22.3% | [7] -23.6%
inactive: [2] 46.8% | [4] 21% | [5] 15.4% | [8]; 10 µM unless noted 29.3% | [9] 12.9% | [10] 56.2%

COc1ccc(/C(C)=N/NC(=O)c2ccc(S(C)(=O)=O)cc2)cc1OC
inactive: [1] 97.9% | [2] 117% | [3] 85.9% | [4] 105% | [5] 104% | [6] 99.3% | [7] 106% | [8]; 10 µM unless noted 102% | [9] 106%

C/C(=N\Nc1ccc([N+](=O)[O-])cn1)c1ccc(N)cc1
inactive: [1] 95.1% | [2] 101% | [3] 94.4% | [4] 95.9% | [5] 95.7% | [6] 94.1% | [7] 101% | [8]; 10 µM unless noted 99.1% | [9] 100%

CCOC(=O)N1C2CCC(C2)N1C(=O)OCC
inactive: [1] 106% | [2] 107% | [3] 71.6% | [4] 100% | [5] 99.1% | [6] 105% | [7] 104% | [8]; 10 µM unless noted 98.2% | [9] 99.7%

COc1ccc(/C=C/C(=O)CCC(=O)O)cc1OC
inactive: [1] 115% | [2] 101% | [3] 90.5% | [4] 111% | [5] 107% | [6] 111% | [7] 109% | [8]; 10 µM unless noted 110% | [9] 99.7%

COc1cc(Cl)cc(-c2nn(C(=O)NCCN3CCOCC3)cc2-c2ccncc2)c1
inactive: [1] 45.7% | [2] 34.1% | [3] 28.9% | [4] 69.2% | [5] 57.7% | [6] 70.6% | [7] 35.5% | [8]; 10 µM unless noted 52.4% | [9] 63.2%

CCOC(OCC)c1cnc2nc(NC(C)=O)[nH]c(=O)c2n1
inactive: [1] 98.7% | [2] 90.6% | [3] 91.5% | [4] 99.4% | [5] 104% | [6] 106% | [7] 104% | [8]; 10 µM unless noted 102% | [9] 100%

C#CCNc1nc(NCCNC(=O)CCl)nc(N(C)CCCCc2ccccc2)n1
active: [9] -12.5%
inactive: [1] 92.4% | [2] 109% | [3] 104% | [4] 99.3% | [5] 98.6% | [6] 107% | [7] 53.8% | [8]; 10 µM unless noted 91.7%

CCOC(=O)C1C(=O)C=C(c2ccccc2)CC1c1sc(N(C)Cc2ccccc2)nc1Cl (stereo unspecified)
inactive: [1] 94.3% | [2] 91.2% | [3] 89.1% | [4] 89.7% | [5] 92.7% | [6] 76.4% | [7] 92.7% | [8]; 10 µM unless noted 61.4% | [9] 88.2%

Cc1cc(O)c2cc3c(O)c(O)ccc3cc2c1
active: [8]; 100 µM -27.7% and -63.9%
inactive: [1] 113% | [2] 125% | [3] 127% | [4] 108% | [5] 108% | [6] 97.1% | [7] 94.8% | [8]; 10 µM 114% | [9] 112%

Nc1ncnc2c1N=C(c1ccc3c(c1)OCO3)CC(c1ccc(Cl)cc1)N2 (stereo unspecified)
inactive: [1] 63.6% | [2] 69.8% | [3] 48.5% | [4] 67.8% | [5] 74% | [6] 62.6% | [7] 78% | [8]; 10 µM unless noted 60.3% | [9] 76.2%

c1ccc2oc(-c3cnc4nonc4n3)cc2c1
inactive: [1] 107% | [2] 96.3% | [3] 76.6% | [4] 88.8% | [5] 103% | [6] 92.7% | [7] 98.4% | [8]; 10 µM unless noted 79.6% | [9] 94.6% | [10] 120%

C(=Nc1ccc(-c2ccc(N=Cc3ccccc3)cc2)cc1)c1ccccc1
inactive: [1] 106% | [2] 93.9% | [3] 83.4% | [4] 107% | [5] 98.3% | [6] 80.3% | [7] 105% | [8]; 10 µM unless noted 93.7% | [9] 105%
